Results on 40 compounds are retold here after PubChem BioAssay (NCI).

Compounds without any hit were thinned out: in the full panel of roughly 83,000, 20% have a hit.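 Plates (96-well) were seeded with cells, treated with compound at one concentration, and incubated for 48 hours before percent growth was determined.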 Active and inactive are the calls of the source. The calls were made as follows: active = growth percent below 10; inactive = the rest.

The experiment relates to MDA-MB-468 breast. In words: NCI-60 one-dose screen, 48 h (100 = growth as untreated, 0 = no growth, -100 = all killed). Particulars: 10 µM unless noted.
Take `Cc1ccc(Nc2cc(N)nc(N)n2)cc1`: the growth is 92.2% (inactive).
As for `Nc1ccc(-c2cc3c(Nc4ccc(Oc5cccc(C(F)(F)F)c5)c(Cl)c4)ncnc3s2)cc1`, the figure is -9.82% (active).
As for `CCCCC(CC)OC(=O)C(Br)CC` (stereo not given), the figure is 106% (inactive); as for `COc1ccc(-c2cc(-c3ccc(Cl)cc3)c(C#N)c(=O)n2CCCCCC(=O)Nc2ccccc2N)cc1`, 53.1% (inactive).
Regarding `Fc1cccc(CNc2c3ccccc3nc3ccccc23)c1`, the growth is 0.607% (active).
`N#Cc1nc(-c2ccccc2)oc1S(=O)(=O)NCC(c1ccc(Cl)cc1)N1CCCCC1` (stereo not given): the growth was 41.4% (inactive).
`COc1cc(NCCCCCN)c2ncccc2c1`: the growth is 114% (inactive).
With `CN1CCN(CCCCCC(=O)Nc2nc(-c3cccc(NS(=O)(=O)c4cccc5c(N(C)C)cccc45)c3)cs2)CC1`, the growth was 74% (inactive).
As for `COC1CCN(Cc2ccc3c(NNC(=O)c4cnccn4)nc4cc(F)ccc4n23)C1` (stereo not given), the figure is -32.1% (active).
Next, `COC(=O)c1cccc(NC(=O)c2ccc(-c3cccc(N)c3)o2)c1`: 99.7% (inactive).
Consider `CN1CCN(c2ccc(C(=O)Nc3cccc(C#Cc4cccc5[nH]nc(N)c45)c3)cc2C(F)(F)F)CC1`, for which the growth was -26.6% (active).
`CCCCNCCCCCNc1cc(OC)cc2cccnc12`: the growth is 68.8% (inactive).
With `O=c1[nH]c2ccc(Br)cc2c2c1C(c1ccc(Cl)cc1)c1c(ncn3nc(-c4ccco4)nc13)O2` (stereo not given), the growth is 85.9% (inactive).
Next, `COc1ccc(Oc2nc(Nc3ccc(N4CCOCC4)cc3)ncc2NC(=O)c2cccc(C(F)(F)F)c2)cc1`: 93% (inactive).
As to `O=C(N/N=C/c1c(Cl)cccc1Cl)c1cccc(Nc2ccnc(C(F)(F)F)c2)c1`, the growth was 67.6% (inactive).
Regarding `COc1ccc(/C=N\NC(=O)c2ccncc2)cc1O`, the growth is 92.8% (inactive).
As for `COc1cc(/C=N\NC(=O)c2ccc3nc(-c4ccc(Br)cc4)[nH]c3c2)cc(OC)c1OC`, the figure is 37.2% (inactive); as for `S=C1CCCC(=S)N1`, 100% (inactive).
As for `CCCN=C(N)c1ccc(NC(=O)c2ccc(C(=O)Nc3ccc(C(N)=NCCC)cc3)cc2)cc1`, the figure is 67.1% (inactive).
Next, `CCO/C=N/C1=C(C#N)C(c2ccc(OC)cc2)c2sc3c(CC)cccc3c2O1` (stereo not given): -21.1% (active); `O=[N+]([O-])c1ccc(NC(=S)NNC(=S)Nc2ccc(Br)cc2)cc1`: 82.5% (inactive); `O=C1/C(=C/c2ccc(-c3ccc(Br)cc3)o2)SC(=S)N1CCc1ccc(O)cc1`: 90.2% (inactive).
Take `CCN(CC)CCNc1ccc(CO)c2oc3cc(Cl)ccc3c(=O)c12`: the growth is 68.1% (inactive).
As for `CN1C(=O)/C(=C2\SC(=Nc3ccccc3)N(Nc3ccccc3)C2=O)c2ccccc21`, the growth was 94.7% (inactive).
As for `COc1cc2nc(-c3cccc4cccnc34)nc(NC3CCN(Cc4ccccc4)CC3)c2cc1OC`, the growth is -78.5% (active).
In the case of `COc1ccc2nc3ccccc3c(NCc3ccc(Cl)cc3)c2c1`, the growth was -30.6% (active).
As for `N#CC1=C(NC=O)Oc2c(ccc3ccccc23)C1c1ccccc1` (stereo not given), the growth is 12% (inactive).
With `CC(C)CCC[C@@H](C)[C@H]1CC[C@H]2[C@@H]3CC=C4C[C@@H](C(C(=O)O)C(=O)O)CC[C@]4(C)[C@H]3CC[C@]12C`, the growth was -32% (active).
Next, `Cc1cc(=O)n(Nc2ccccc2)c(O)c1C#N`: 108% (inactive); `CN(C)c1ncc(-c2ccc(C(F)(F)F)cc2)c(NC2CCCCCC2)n1`: 29.5% (inactive).
As for `Cc1ccc(NC2=CC(=O)C(=O)c3ccccc32)c(C)c1`, the growth is 14.1% (inactive).
On to `CNC(=O)c1cc(Oc2ccc3c(c2)sc2nc(-c4ccc(Cl)cc4)cn23)ccn1`, for which the growth is 77.3% (inactive).
As for `Cc1cc(Nc2nc(-c3cccnc3)nc3ccccc23)n[nH]1`, the figure is 26.8% (inactive); as for `Cc1c(Cl)cccc1C(=O)Nc1nc2c(s1)CN(C(=O)Nc1cccc(C(F)(F)F)c1)CC2`, 16.7% (inactive); as for `Cc1ccc2nc(N)nnc2c1`, 102% (inactive).
For the compound `CN1CCN(Cc2ccc(NC(=O)c3nc4ccc5[nH]ncc5c4c4c3CCC4)cc2C(F)(F)F)CC1`, the growth was -59.2% (active).
As to `COc1ccc(-c2nn(-c3cccc(Cl)c3)cc2/C=C2\NC(=S)N(c3ccc(Cl)cc3)C2=O)cc1`, the growth was -56.7% (active).
In the case of `CCSc1nc(Cl)c(C#N)c(-c2ccc(F)cc2)n1`, the growth was 84.2% (inactive).
As to `S=C(S)NCCc1c[nH]c2ccccc12`, the growth was 98.6% (inactive).
Turning to `IP(CCCCCCCCCCSc1n(Cc2ccc3ccccc3c2)c(-c2ccccc2)c(-c2ccccc2)[n+]1Cc1ccc2ccccc2c1)(c1ccccc1)(c1ccccc1)c1ccccc1`, the growth was -75.3% (active).
